# Vaccinia Venus: inhibitors of vaccinia virus (Venus reporter). hit rate 0.46% among 330,000. Potency, µM (titrated, usually from 36.5 µM), for the others: at the top dose activity change, negative = inhibition, most hits filed as inhibitors. Vaccinia virus Venus reporter expression, fluorescence; calls by dose curve; tested in A549 cells; further: on the % scale 0 is the no-effect control and ±100 the full control effect; nearly all actives have a fitted effect of over 30% in size
# Pf growth 48h: inhibits P. falciparum growth in the first generation, 48 h; P. falciparum luciferase growth in erythrocytes, 48 h; AID 504832; Potency, µM (series often up to 28.7 µM), for inactives: at the highest dose activity change, negative = inhibition, most hits filed as inhibitors; hit rate 5.9% among 310,000; further: on the % scale 0 is the no-effect control and ±100 the full control effect
#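 Read-out is firefly luciferase luminescence from an integrated reporter in P. falciparum, so falling signal marks reduced parasite growth. Infected erythrocytes were at 2% hematocrit and 0.1% parasitemia (final) in Albumax-supplemented RPMI 1640.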
# NS1 inh: inhibitors of influenza NS1 protein function; Potency, µM (highest dose often 46.1 µM), for inactives: at the top dose activity, positive = more growth; hit rate 0.4% among 270,000; calls by dose curve; further: actives are rising curves; nearly all actives have a fitted effect of over 50% in size
#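 Recovery from NS1-induced slow growth read by OD600 in budding yeast switched to galactose assay medium (pH 6.0, -URA) at 1:100 dilution. Compound 23 nl per well; the matching strain lacking NS1 serves as control.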
# Pf growth 96h: P. falciparum growth inhibition at 96 hours. P. falciparum luciferase reporter growth, 96 h. Potency, µM (series often up to 28.7 µM), without a hit: at the highest dose activity change, negative = inhibition, usual class: inhibitors. hit rate 6.9% among 320,000; further: on the % scale 0 is the no-effect control and ±100 the full control effect
#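 Infected RBCs, 2% Hct / 0.05% parasitemia final; luciferase-reporter P. falciparum; cpd 96 h, 37 C, 5% CO2; luciferase detection reagent; luminescence.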
# HCV inhibitor: blocks hepatitis C virus; Potency, µM (highest dose often 41.8 µM), without a hit: at the top dose activity change, negative = inhibition, hits mostly inhibitors; AID 651820; hit rate 3.4% among 340,000; Huh7.5.1 HCVcc-Cre infection, luciferase reporter, 44 h; further: on the % scale 0 is the no-effect control and ±100 the full control effect
#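 HCVcc-Cre virus at an moi near 0.5 was added right after compound to cells cultured 4 h from seeding (1,000 cells/well). Luciferase activity was determined 44 h later, 15 min after substrate addition at RT.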
# Vaccinia mCherry: vaccinia inhibition (mCherry reporter); hit rate 0.63% among 310,000; Vaccinia virus mCherry reporter infection, fluorescence; Potency, µM (highest dose often 36.5 µM), for the others: at the top dose activity change, negative = inhibition, hits mostly inhibitors; AID 720579; calls by dose curve; tested in A549 cells; further: on the % scale 0 is the no-effect control and ±100 the full control effect; nearly all actives have a fitted effect of over 35% in size
# Starred values were filed as active, the others as inactive; i = inactive; u = inconclusive; x = no result given; [ ] = remark or other dose. Hits are enriched below; roughly 11% of the tested compounds scored in any of these assays. Unless noted, the call rests on the fitted dose curve; in most records, active means well fitted inhibition curve with a large enough effect; inconclusive means small, poorly fitted or top-dose-only effect, or another doubt; inactive means no such curve, though single readings can be large or run the other way. Potency means the concentration at half of the fitted maximal effect.
SMILES,Vaccinia Venus,Pf growth 48h,NS1 inh,Pf growth 96h,HCV inhibitor,Vaccinia mCherry
O=C1CC(c2ccco2)CC(O)=C1C=Nc1cc(Cl)ccc1O (stereo not drawn),x,9.3µM*,2%,u,-2%,x
CCOC(=O)C1(CCOc2ccccc2)CCN(Cc2ccccc2O)CC1,-18%,x,x,x,u,i
O=C(NC1CCCCC1)c1cc(-n2cnnc2)ccc1Cl,x,10%,7%,18%,7%,x
O=C(Nc1ccc(Cl)c(S(=O)(=O)N2CCCCC2)c1)c1ccncc1,-25%,u,x,7.4µM*,8.9µM*,-27%
CCOC(=O)N1CCN(C(=O)C2CCCN(S(=O)(=O)c3c(C)cc(C)cc3C)C2)CC1 (stereo not drawn),-29%,u,-9%,10µM*,x,-14%
COc1ccc(OC)c(NC(=O)CSc2nc3ccccc3c3nc4ccccc4n23)c1,x,0.83µM*,12%,u,0%,x
O=C(/C=C/c1ccco1)Nc1ccccc1N1CCCC1,-5%,24%[5.75 µM],x,u,-9%,-7%
Nn1c(Nc2ccccc2)nc2sc3c(c2c1=O)CCC3,-10%,52%,-6%,31%,13µM*,-13%
Cn1c(=O)c2c(nc(CN3CCN(c4ccc(F)cc4)CC3)n2CCN2CCOCC2)n(C)c1=O,x,1%,-1%,u,-3%,x
O=C(O)Cc1sc(-c2ccccc2Cl)nc1-c1ccccc1,-15%,-18%,x,-6%,2%,i
C1=C2C[N+]3(CCCC3)CC2Cc2ccc3ccccc3c21 (stereo not drawn),-20%,x,1%,0.74µM*,u,-13%[1.46 µM]
CCCCNc1c(-c2ccc(OC)c(SC3CCCCC3)c2)nc2cnccn12,u,10µM*,x,9.3µM*,u,u
C=CCn1c(SCC(=O)Nc2ccc(NC(=O)c3ccco3)c(OC)c2)nnc1-c1ccncc1,x,13µM*,u,u,u,x
CCOc1cc2[nH]c(=O)n(CCC(=O)N3CCN(c4ccccc4OC)CC3)c(=O)c2cc1OCC,x,u,2%,12µM*,13%,x
O=C(Nc1ccn(-c2ccccc2)n1)c1ccc(S(=O)(=O)N2CCCCCC2)cc1,-13%,1µM*,-127%,u,u,-21%
CCSc1nnc(-c2ccc(Cl)cc2)c2ccccc12,x,u,1%,0.093µM*,-24%,x
Cc1ccc2[nH]c3c(c2c1)CN(C(=O)CN1CCSCC1)CC3,x,u,6%,13%,x,x
Cc1ccc(CNC(=O)C2CCC(CNS(=O)(=O)c3cccc4cccnc34)CC2)cc1 (stereo not drawn),x,u,8%,12µM*,-30%,x
CCn1c(-c2cc(C3CC3)nc3ccccc23)n[nH]c1=S,-12%,u,8%,u,-6%,i
CN(C)S(=O)(=O)N1CCC(Oc2ccc(C(=O)N3C[C@@H]4CCC[C@H]3C4)cc2)CC1,-28%,x,x,x,-27%,-24%
Cc1cccc(C)c1N1C(=O)[C@@H]2C(c3ccccc3Cl)=NO[C@@H]2C1=O,-8%,3%,-3%,9%,19%,-7%
COc1ccc(COCC(CC(C)C)N2CCN(C(=O)c3cccc(C(F)(F)F)c3)CCC2=O)cc1 (stereo not drawn),u,10µM*,-23%,u,-44%,i
Cc1nnc2n1N=CC=C(C(C)(C)C)S2,x,-20%,5%,x,4%,x
CCOC(=O)c1c(NC(=O)C(Sc2ccccc2)c2ccccc2)sc(C(N)=O)c1C (stereo not drawn),x,u,1%,9.3µM*,u,x
O=C(CN1CCN(S(=O)(=O)c2ccc(Br)cc2)CC1)Nc1ccc2c(c1)OCCO2,-11%,u,-35%,u,u,x
SMILES,Vaccinia Venus,Pf growth 48h,NS1 inh,Pf growth 96h,HCV inhibitor,Vaccinia mCherry
N#CC(c1ccc(Cl)cc1)c1ccc2c(C(F)(F)F)cc(C(F)(F)F)nc2n1 (stereo not drawn),14µM*,x,-169%,2.6µM*,u,x
CCOC(=O)C1=C(C)Nc2nc(C)nn2C1c1cc(OC)ccc1OC (stereo not drawn),4%,17%,-6%,8.3µM*,20%,-5%
COc1cc(C(=O)Nc2ccc(S(=O)(=O)NC(C)C)cc2)cc(OC)c1OC,x,x,0%,-2%,u,x
CCCCn1c(N)c(N(CC(C)C)C(=O)c2ccco2)c(=O)[nH]c1=O,-1%,6%,x,50%,7%,-9%
Cc1ccc(-n2cc(CNC(C)c3cnn(C)c3)c(-c3ccc(F)cc3)n2)cc1 (stereo not drawn),-18%,u,-2%,u,-20%,-20%
CC1(C)NC(=O)N(CCCOc2ccc3c(c2)CCC3)C1=O,x,42%,-21%,x,-1%,x

# Screening data deposited in PubChem by National Center for Advancing Translational Sciences (NCATS).
